# A number with no mark means an inactive call. Records with an inconclusive call do not appear. Entries that show only a call come without a potency. Calls of active or inactive are those of the source. Unless noted, calls follow the shape of the dose curve; as a rule, active = well fitted curve in the direction sought with a large enough effect; inconclusive = small, poorly fitted or top-dose-only effect, or another doubt; inactive = no such curve, though single readings can be large; an effect the other way counts as inactive or inconclusive.
# Tests used:
# [1] = biological target: Cytochrome P450 2D6 (Homo sapiens) (UniProt P10635); assay: Cytochrome P450 family 2 subfamily D member 6 (CYP2D6) small molecule antagonists: luciferase biochemical (cell-free) qHTS assay (AID 1645840; active = well fitted curve in the direction sought with a large enough effect in the repeat runs; an effect the other way counts as inactive or inconclusive; also: nearly all actives have a fitted effect of over 55% in size; also: potency is read from the fitted curve at half-maximal effect)
# Summary of the method: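 P450-Glo luminescent screen: recombinant CYP2D6 enzyme–proluciferin substrate mix preincubated with compound 10 min at room temperature, then NADPH regeneration added for 1 h at room temperature. Detection reagent added for 20 min; luciferin light read as relative luminescence units.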
# [2] = biological target: Cytochrome P450 2C9 (Homo sapiens) (UniProt P11712); assay: Cytochrome P450 family 2 subfamily C member 9 (CYP2C9) small molecule antagonists: luciferase biochemical (cell-free) qHTS assay (AID 1645842; active = well fitted curve in the direction sought with a large enough effect in the repeat runs; an effect the other way counts as inactive or inconclusive; also: nearly all actives have a fitted effect of over 55% in size; also: potency is read from the fitted curve at half-maximal effect)
# Summary of the method: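 Luminescence, after 20 min with luciferin detection reagent, reflected CYP2C9 turnover during a 1 h NADPH-driven reaction at 37C. Enzyme-substrate mix contained 0.4% bovine serum albumin and was preincubated with compound 10 min at room temperature.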
# [3] = Viability counterscreen for antagonist of constitutive androstane receptor (CAR) against the NCATS DSHEA and TCM libraries (AID 1794837);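 also: compound exposure lasted 24 h before viability reading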
# Summary of the method: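 Cell viability, CellTiter-Fluor, Ex/Em 405/540 nm, 1 h at 37C. HepG2-CYP2B6-hCAR, 2,500 cells/well; cpds + CITCO 48 uM final (antagonist mode), 24 h, 37C/5% CO2.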
# [4] = Viability counterscreen for agonist of constitutive androstane receptor (CAR) against the NCATS DSHEA and TCM libraries (AID 1794838)
# Summary of the method: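 Viability by CellTiter-Fluor fluorescence, 405/540 nm, after 1 h at 37C. HepG2-CYP2B6-hCAR cells were exposed 24 h to test substances in presence of 0.75 uM PK11195 (final).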
# [5] = biological target: Nuclear receptor subfamily 1 group I member 3 (Homo sapiens) (UniProt Q14994); assay: Primary qHTS for agonist of constitutive androstane receptor (CAR) against the NCATS DSHEA and TCM libraries (AID 1794839);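 also: HepG2 cells expressing human CAR with a CYP2B6 reporter plus PK11195 antagonist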
# Summary of the method: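 Luminescence from ONE-Glo luciferase was the agonist read-out in HepG2-CYP2B6-hCAR cells exposed 24 h to test substances. Wells also held the CAR antagonist PK11195 at 0.75 µM final. Viability was by CellTiter-Fluor fluorescence.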
# [6] = HepG2 viability counterscreen (readout 2: ATP content) against the NCATS DSHEA and TCM libraries (AID 1794840)
# Summary of the method: (§1)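 1,000 HepG2 cells/well, 4 h attach; compounds ~24 h, 37C/5% CO2. Readout 1: GF-AFC 25 uM final, 30 min, fluorescence 380/510 nm. Readout 2: CellTiter-Glo, 30 min RT, luminescence.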
# [7] = HepG2 viability counterscreen (readout 1: protease activity) against the NCATS DSHEA and TCM libraries (AID 1794841);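 also: cells exposed to compounds for about 24 h before the protease read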
# Summary of the method: as §1
# [8] = biological target: Cytochrome P450 3A4 (Homo sapiens) (UniProt P08684); assay: qHTS for inhibitors of CYP3A4 against the NCATS DSHEA and TCM libraries (AID 1919971);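 also: inhibition lowers luminescence from luciferin made by CYP3A4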
# Summary of the method: (§2)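 Luminescent P450-Glo format: compounds preincubated 15 min with enzyme and luciferin substrate, reaction run 30-45 min after NADPH regeneration solution. Intraplate controls: ketoconazole for CYP3A4 and CYP2C19, sulfaphenazole for CYP2C9.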
# [9] = biological target: Cytochrome P450 2D6 (Homo sapiens) (UniProt P10635); assay: qHTS for inhibitors of CYP2D6 against the NCATS DSHEA and TCM libraries (AID 1919972)
# Summary of the method: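 Luminescent P450-Glo read-out of CYP2D6 turnover of a luciferin substrate after NADPH-driven reaction of 30-45 min at room temperature. Compounds were first preincubated 15 min with enzyme at titrated concentrations; quinidine was the intraplate control.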
# [10] = biological target: Cytochrome P450 2C9 (Homo sapiens) (UniProt P11712); assay: qHTS for inhibitors of CYP2C9 against the NCATS DSHEA and TCM libraries (AID 1919973);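 also: luminogenic pro-luciferin CYP2C9 substrate turned into luciferin with NADPH regeneration; series mostly up to about 34 µM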
# Summary of the method: as §2
# [11] = biological target: Cytochrome P450 2C19 (Homo sapiens) (UniProt P33261); assay: qHTS for inhibitors of CYP2C19 against the NCATS DSHEA and TCM libraries (AID 1919974);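 also: luminescence from luciferin released by CYP2C19 oxidation of a pro-luciferin substrate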
# Summary of the method: as §2
# [12] = KB-3-1 P-gp reporter qHTS against the NCATS DSHEA and TCM libraries (AID 1919975)
# Summary of the method: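 CellTiter-Glo luminescence viability readout; KB-3-1 parental cells, 500/well, attached ~4 h, then compound for ~72 h, 37C, 5% CO2. Bortezomib intraplate control.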
# [13] = biological target: Cytochrome P450 1A2 (Homo sapiens) (UniProt P05177); assay: qHTS for inhibitors of CYPIA2 against the NCATS DSHEA and TCM libraries (AID 1919976);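 also: light from luciferin formed by CYP1A2 from a pro-luciferin substrate; series mostly up to about 37 µM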
# Summary of the method: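 Human CYP1A2 with pro-luciferin substrate (typically 100 mM KPO4), 15 min preincubation with compound, then 1x NADPH regeneration for 30-45 min at room temperature in the dark. Luciferin quantified by luciferase luminescence; furafylline intraplate control.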
# [14] = qHTS Counterscreen for compound interference against the NCATS DSHEA and TCM libraries (AID 1919978); conditions: firefly luciferase detection reagent interference, luminescence;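 also: compounds preincubated with 1 µM D-luciferin or buffer before detection reagent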
# Summary of the method: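 Luminescence counterscreen for detection-kit interference: compounds at 19.5 nM–39.8 uM final, 15 min RT with 1 uM D-luciferin or buffer only; detection reagent added, 30 min RT, then read.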
# [15] = Dual reporter qHTS for agonist of Pregnane X Receptor (hPXR) against the NCATS DSHEA and TCM libraries: Fluorescence readout (AID 1920058)
# Summary of the method: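 hPXR-Luc HepG2 cells, 2000/well in charcoal-stripped serum, attached 5 h, dosed for ~24 h at 37 °C. Fluorescence read is CellTiter-Fluor viability (Ex/Em 405/540 nm); rifampicin positive, tetraoctyl ammonium bromide (92 µM) cytotoxicity controls.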
# [16] = biological target: Nuclear receptor subfamily 1 group I member 2 (Homo sapiens) (UniProt O75469); assay: Dual reporter qHTS for agonist of Pregnane X Receptor (hPXR) against the NCATS DSHEA and TCM libraries: Luminescence readout (AID 1920059)
# Summary of the method: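 hPXR-Luc HepG2 cells, 2000/well in 5% charcoal-stripped FBS medium, attached 5 h, then exposed 24 h at 37C to compounds. Viability by CellTiter-Fluor, then luciferase luminescence with ONE-Glo.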
# [17] = biological target: Nuclear receptor subfamily 1 group I member 2 (Homo sapiens) (UniProt O75469); assay: Dual reporter qHTS for antagonist of Pregnane X Receptor (hPXR) against the NCATS DSHEA and TCM libraries: Luminescence Readout (AID 1920060)
# Summary of the method: (§3)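 Rifampicin-stimulated (2 uM final) hPXR-luciferase HepG2 cells were treated for 24 h with DSNP/TCM substances. Viability came from CellTiter-Fluor fluorescence, reporter activity from ONE-Glo luminescence.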
# [18] = Dual reporter qHTS for antagonist of Pregnane X Receptor (hPXR) against the NCATS DSHEA and TCM libraries: Fluorescence Readout (AID 1920061)
# Summary of the method: as §3
# [19] = biological target: Glutathione peroxidase 1 (Homo sapiens) (UniProt P07203); assay: Primary qHTS Assay for Inhibitors of Recombinant Selenoprotein Glutathione Peroxidase 1 (GPX1) (AID 1845191); also: nearly all actives have a fitted effect of over 65% in size
# Summary of the method: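 GR-coupled assay: compounds preincubated 30 min at room temperature with GPX1, then reaction started with CHP; final 10 nM GPX1, 1 mM GSH, 0.5 mM CHP, 0.5 mM NADPH, 100 nM GR, 0.01% BSA, pH 7.5 Tris buffer. NADPH fluorescence (340/450 nm) read at 0 and 15 min.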
# [20] = biological target: Phospholipid hydroperoxide glutathione peroxidase GPX4 (Homo sapiens) (UniProt P36969); assay: Primary qHTS Assay for Inhibitors of Recombinant Selenoprotein Glutathione Peroxidase 4 (GPX4) (AID 1845192); also: series mostly up to about 50 µM; nearly all actives have a fitted effect of over 65% in size
# Summary of the method: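 GR-coupled assay: recombinant GPX4 preincubated 30 min with compound at room temperature; final 200 nM GPX4, 1 mM GSH, 0.5 mM cumene hydroperoxide, 0.5 mM NADPH, 100 nM GR, 0.01% BSA, pH 7.5 Tris. NADPH fluorescence (340/450 nm) read at 0 and 15 min.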
# [21] = biological target: Rap guanine nucleotide exchange factor 3 (Homo sapiens) (UniProt O95398); assay: Confirmatory qHTS for antagonist of cAMP-regulated guanine nucleotide exchange factor 3 (EPAC1) (AID 1645880); also: potency is read from the fitted curve at half-maximal effect; nearly all actives have a fitted effect of over 55% in size
# Summary of the method: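 Nucleotide exchange uses 100 nM EPAC1, 250 nM RAP1B-BODIPY-GDP and 50 uM GDP, with compounds in a concentration-titration series. After 5 min at room temperature, fluorescence (480 nm ex/540 nm em) is read every 5 min for 30 min. Data are normalized to control ATA and DMSO.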
# [22] = biological target: Rap guanine nucleotide exchange factor 3 (Homo sapiens) (UniProt O95398); assay: Confirmatory qHTS for agonist of cAMP-regulated guanine nucleotide exchange factor 3 (EPAC1) (AID 1645881);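 also: EPAC1 catalysed release of BODIPY-GDP from Rap1B seen as fluorescence loss; nearly all actives have a fitted effect of over 75% in size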
# [23] = biological target: Rap guanine nucleotide exchange factor 4 (Homo sapiens) (UniProt Q8WZA2); assay: Confirmatory qHTS for agonist of cAMP-regulated guanine nucleotide exchange factor 4 (EPAC2) (AID 1645884);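 also: nucleotide exchange releases bodipy-GDP from Rap1 and this lowers its fluorescence; nearly all actives have a fitted effect of over 65% in size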
# [24] = biological target: Rap guanine nucleotide exchange factor 4 (Homo sapiens) (UniProt Q8WZA2); assay: Confirmatory qHTS for antagonist of cAMP-regulated guanine nucleotide exchange factor 4 (EPAC2) (AID 1645885); also: nearly all actives have a fitted effect of over 25% in size
# [25] = biological target: Rap guanine nucleotide exchange factor 3 (Homo sapiens) (UniProt O95398); assay: Counterscreen qHTS for antagonist of cAMP-regulated guanine nucleotide exchange factor 3 (EPAC1) (AID 1645888);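 also: fluorescence loss as bound BODIPY-GDP is released from Rap1B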
# Summary of the method: (§4)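 Rap1B–BODIPY-GDP (250 nM) with 50 uM GDP; compounds pin-transferred to 9.74 nM–152 uM final (activator) or from 7.32 nM upwards (inhibitor). Fluorescence Ex/Em 480/540 nm read at 5 and 30 min, then after adding cAMP or buffer, at room temperature.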
# [26] = biological target: Rap guanine nucleotide exchange factor 3 (Homo sapiens) (UniProt O95398); assay: Counterscreen qHTS for agonist of cAMP-regulated guanine nucleotide exchange factor 3 (EPAC1) (AID 1645889); also: nearly all actives have a fitted effect of over 40% in size
# Summary of the method: as §4
# Cytochrome P450 2C9 (Homo sapiens), sequence (P11712 whole entry, looked up): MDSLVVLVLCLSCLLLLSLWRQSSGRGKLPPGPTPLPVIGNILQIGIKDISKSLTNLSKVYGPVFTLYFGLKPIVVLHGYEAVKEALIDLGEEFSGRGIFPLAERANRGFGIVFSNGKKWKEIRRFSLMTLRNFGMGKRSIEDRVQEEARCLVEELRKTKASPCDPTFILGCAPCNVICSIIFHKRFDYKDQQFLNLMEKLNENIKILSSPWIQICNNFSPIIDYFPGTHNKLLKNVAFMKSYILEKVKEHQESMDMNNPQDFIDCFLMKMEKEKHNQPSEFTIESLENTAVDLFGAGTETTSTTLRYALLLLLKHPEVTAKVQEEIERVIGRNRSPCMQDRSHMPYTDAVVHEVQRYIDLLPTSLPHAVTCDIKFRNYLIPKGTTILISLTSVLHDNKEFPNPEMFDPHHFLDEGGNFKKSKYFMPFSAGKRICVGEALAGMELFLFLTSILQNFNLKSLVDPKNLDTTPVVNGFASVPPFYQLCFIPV
# Rap guanine nucleotide exchange factor 3 (Homo sapiens), sequence (O95398 whole entry, looked up): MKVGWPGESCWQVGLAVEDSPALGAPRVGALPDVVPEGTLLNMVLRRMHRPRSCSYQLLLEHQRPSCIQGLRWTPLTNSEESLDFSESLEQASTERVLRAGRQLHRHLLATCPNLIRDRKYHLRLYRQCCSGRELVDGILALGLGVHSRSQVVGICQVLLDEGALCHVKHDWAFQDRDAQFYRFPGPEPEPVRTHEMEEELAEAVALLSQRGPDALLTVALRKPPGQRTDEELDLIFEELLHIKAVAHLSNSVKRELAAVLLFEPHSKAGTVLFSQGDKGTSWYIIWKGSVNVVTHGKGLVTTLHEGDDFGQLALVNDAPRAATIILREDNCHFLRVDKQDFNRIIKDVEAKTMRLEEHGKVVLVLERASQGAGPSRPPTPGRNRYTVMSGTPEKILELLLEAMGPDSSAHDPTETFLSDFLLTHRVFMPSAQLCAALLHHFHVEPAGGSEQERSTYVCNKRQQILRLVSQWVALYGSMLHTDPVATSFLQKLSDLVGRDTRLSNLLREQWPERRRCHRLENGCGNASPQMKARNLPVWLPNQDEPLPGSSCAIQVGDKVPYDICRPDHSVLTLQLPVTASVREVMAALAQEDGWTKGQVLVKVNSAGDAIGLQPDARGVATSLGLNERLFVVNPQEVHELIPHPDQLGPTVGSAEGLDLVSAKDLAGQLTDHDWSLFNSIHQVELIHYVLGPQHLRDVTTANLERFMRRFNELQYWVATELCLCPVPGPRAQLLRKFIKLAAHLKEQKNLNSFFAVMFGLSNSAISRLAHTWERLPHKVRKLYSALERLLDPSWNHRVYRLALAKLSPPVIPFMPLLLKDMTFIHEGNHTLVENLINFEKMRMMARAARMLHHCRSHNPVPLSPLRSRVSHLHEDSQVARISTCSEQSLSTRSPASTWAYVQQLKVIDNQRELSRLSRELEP
# Cytochrome P450 2D6 (Homo sapiens), sequence (P10635 whole entry, looked up): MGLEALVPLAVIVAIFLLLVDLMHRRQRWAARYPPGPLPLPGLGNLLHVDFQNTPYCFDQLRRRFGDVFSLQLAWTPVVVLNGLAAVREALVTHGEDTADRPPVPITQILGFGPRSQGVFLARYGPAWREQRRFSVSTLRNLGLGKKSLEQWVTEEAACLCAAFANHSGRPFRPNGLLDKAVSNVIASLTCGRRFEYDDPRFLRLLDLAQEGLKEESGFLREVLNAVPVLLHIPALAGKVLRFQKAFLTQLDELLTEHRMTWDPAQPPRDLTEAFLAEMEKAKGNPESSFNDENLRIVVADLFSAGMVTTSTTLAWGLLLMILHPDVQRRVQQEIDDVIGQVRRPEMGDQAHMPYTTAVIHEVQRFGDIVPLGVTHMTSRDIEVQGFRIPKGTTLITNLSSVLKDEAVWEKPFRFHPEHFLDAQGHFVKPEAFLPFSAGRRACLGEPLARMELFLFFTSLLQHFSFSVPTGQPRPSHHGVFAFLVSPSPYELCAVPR
# Rap guanine nucleotide exchange factor 4 (Homo sapiens), sequence (Q8WZA2 whole entry, looked up): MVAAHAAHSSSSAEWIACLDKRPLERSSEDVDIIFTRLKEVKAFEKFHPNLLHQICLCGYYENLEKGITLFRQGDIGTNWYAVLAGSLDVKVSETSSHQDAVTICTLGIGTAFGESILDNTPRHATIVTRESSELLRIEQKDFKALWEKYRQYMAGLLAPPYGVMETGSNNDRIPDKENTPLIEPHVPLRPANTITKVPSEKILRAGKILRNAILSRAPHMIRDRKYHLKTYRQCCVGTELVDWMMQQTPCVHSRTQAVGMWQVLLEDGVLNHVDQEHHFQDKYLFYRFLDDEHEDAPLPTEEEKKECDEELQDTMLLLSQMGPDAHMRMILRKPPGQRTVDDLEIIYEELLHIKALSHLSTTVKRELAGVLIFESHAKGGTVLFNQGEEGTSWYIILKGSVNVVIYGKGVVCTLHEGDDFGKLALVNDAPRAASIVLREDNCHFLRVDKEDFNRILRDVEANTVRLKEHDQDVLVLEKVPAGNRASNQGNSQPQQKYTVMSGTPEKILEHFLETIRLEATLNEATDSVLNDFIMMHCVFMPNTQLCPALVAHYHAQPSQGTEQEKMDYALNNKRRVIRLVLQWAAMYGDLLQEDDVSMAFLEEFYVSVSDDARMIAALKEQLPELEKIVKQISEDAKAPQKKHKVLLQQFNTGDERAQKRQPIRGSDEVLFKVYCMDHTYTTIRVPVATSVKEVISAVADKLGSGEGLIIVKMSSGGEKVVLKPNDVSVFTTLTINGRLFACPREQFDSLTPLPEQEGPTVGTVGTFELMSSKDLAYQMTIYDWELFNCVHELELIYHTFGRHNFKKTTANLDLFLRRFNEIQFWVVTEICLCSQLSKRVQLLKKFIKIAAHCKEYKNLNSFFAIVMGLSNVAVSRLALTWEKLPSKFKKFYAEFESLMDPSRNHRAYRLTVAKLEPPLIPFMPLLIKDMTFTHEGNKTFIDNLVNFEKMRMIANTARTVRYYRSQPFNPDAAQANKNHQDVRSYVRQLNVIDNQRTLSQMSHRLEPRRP
# Phospholipid hydroperoxide glutathione peroxidase GPX4 (Homo sapiens), sequence (P36969 whole entry, looked up): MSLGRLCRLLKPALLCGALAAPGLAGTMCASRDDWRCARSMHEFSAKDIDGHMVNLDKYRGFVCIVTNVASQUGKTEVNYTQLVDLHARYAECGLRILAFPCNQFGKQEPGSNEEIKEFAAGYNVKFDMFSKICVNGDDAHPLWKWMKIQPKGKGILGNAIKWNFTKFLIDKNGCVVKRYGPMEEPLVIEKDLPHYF
# Nuclear receptor subfamily 1 group I member 2 (Homo sapiens), sequence (O75469 whole entry, looked up): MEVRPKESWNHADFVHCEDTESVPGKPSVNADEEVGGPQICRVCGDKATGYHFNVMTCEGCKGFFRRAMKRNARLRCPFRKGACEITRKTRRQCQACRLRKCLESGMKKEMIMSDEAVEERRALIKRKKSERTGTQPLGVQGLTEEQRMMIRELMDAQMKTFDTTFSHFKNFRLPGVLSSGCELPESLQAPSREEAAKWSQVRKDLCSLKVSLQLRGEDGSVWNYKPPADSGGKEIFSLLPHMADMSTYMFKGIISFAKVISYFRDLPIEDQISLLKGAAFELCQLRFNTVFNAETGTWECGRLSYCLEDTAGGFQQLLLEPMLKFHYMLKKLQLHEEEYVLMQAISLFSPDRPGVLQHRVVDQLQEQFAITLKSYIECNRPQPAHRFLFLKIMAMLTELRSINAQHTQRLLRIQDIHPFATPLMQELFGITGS
# Glutathione peroxidase 1 (Homo sapiens), sequence (P07203 whole entry, looked up): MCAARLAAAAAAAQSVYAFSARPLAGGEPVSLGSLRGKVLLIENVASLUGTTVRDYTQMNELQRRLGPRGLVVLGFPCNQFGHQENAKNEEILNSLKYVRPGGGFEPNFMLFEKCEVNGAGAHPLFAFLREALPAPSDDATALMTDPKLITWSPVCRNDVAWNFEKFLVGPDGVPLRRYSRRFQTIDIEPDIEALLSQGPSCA
# Cytochrome P450 2C19 (Homo sapiens), sequence (P33261 whole entry, looked up): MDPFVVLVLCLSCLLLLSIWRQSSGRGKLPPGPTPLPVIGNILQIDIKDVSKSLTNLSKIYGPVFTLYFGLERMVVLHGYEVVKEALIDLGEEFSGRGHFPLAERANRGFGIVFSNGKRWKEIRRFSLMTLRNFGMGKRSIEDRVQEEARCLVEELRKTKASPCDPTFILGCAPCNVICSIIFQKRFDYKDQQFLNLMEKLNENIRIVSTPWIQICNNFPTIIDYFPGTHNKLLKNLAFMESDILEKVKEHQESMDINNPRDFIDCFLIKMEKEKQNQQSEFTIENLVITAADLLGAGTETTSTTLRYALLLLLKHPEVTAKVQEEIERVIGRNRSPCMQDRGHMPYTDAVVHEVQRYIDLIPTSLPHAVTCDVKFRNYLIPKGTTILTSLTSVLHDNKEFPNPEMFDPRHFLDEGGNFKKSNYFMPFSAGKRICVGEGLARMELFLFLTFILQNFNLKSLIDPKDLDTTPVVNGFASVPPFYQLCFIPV
# Cytochrome P450 3A4 (Homo sapiens), sequence (P08684 whole entry, looked up): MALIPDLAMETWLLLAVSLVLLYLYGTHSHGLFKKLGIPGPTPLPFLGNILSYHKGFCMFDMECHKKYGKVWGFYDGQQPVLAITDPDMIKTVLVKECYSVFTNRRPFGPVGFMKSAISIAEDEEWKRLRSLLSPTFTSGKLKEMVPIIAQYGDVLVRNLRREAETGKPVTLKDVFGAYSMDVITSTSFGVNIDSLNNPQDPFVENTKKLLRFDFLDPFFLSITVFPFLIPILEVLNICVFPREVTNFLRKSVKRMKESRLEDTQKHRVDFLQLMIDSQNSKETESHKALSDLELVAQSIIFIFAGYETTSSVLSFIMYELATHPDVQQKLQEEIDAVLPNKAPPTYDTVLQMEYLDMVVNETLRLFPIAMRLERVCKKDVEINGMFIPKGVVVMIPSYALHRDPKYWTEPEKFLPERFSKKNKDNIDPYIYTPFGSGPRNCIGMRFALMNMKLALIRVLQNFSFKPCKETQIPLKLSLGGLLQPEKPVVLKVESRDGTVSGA
compound,measurement,setting,value
CCC(/C=C/[C@@H](C)[C@H]1CCC2C3CC=C4C[C@@H](O)CC[C@]4(C)C3CC[C@@]21C)C(C)C (stereo partly drawn),Potency,[1],inactive
same,Potency,[2],inactive
same,outcome,[3],inactive
same,outcome,[4],inactive
same,outcome,[5],inactive
same,outcome,[6],inactive
same,outcome,[7],inactive
same,outcome,[8],inactive
same,outcome,[9],inactive
same,outcome,[10],inactive
same,outcome,[11],inactive
same,outcome,[12],inactive
same,outcome,[13],inactive
same,max response,[14],3.05%
same,outcome,[15],inactive
same,outcome,[16],inactive
same,outcome,[17],inactive
same,outcome,[18],inactive
CC(C)[C@H](N)C(=O)O,Potency,[1],inactive
same,Potency,[2],inactive
same,Potency,[19],inactive
same,Potency,[20],inactive
COc1ccc(CN(C2CCCCC2)[S+](C)(=O)[O-])cc1OC,Potency,[1],inactive
same,Potency,[2],6.74 µM (active)
COc1ccc(CN(C2CCCCC2)[S+](=O)([O-])c2ccc(C)cc2)cc1OC,Potency,[1],inactive
same,Potency,[2],3.79 µM (active)
CCOc1ccc(-c2cc(NC(=O)Nc3ccccc3Cl)c(C(=O)OC)s2)cc1,Potency,[1],inactive
same,Potency,[2],5.35 µM (active)
CCC(C)Nc1cc(C(=O)NC2CC3CCC(C2)N3c2ccc(C(=O)C3CC3)cn2)c(C)cc1C(N)=O (stereo not drawn),Potency,[1],inactive
same,Potency,[2],8.49 µM (active)
Cc1ccc(OCC(=O)Nc2cccc(OCc3cc(=O)n4cccc(C)c4n3)c2)cc1C,Potency,[1],inactive
same,Potency,[2],0.756 µM (active)
N[C@@H]1CCCCN(c2c(F)cc3c(=O)c(C(=O)O)cn(C4CC4)c3c2Cl)C1,Potency,[1],inactive
same,Potency,[2],inactive
same,Potency,[19],inactive
same,Potency,[20],inactive
COc1ccc(-n2nc3c(N4CCCC(C(=O)NCc5cccc(F)c5)C4)nnc(C)c3c2C)cc1 (stereo not drawn),Potency,[1],1.69 µM (active)
same,Potency,[2],8.49 µM (active)
COc1ccc(NC(=O)c2nc(SCc3ccc(F)cc3)ncc2Cl)cc1,Potency,[1],inactive
same,Potency,[2],3.38 µM (active)
Cc1ccc2nc(NC(=O)CSc3nccn3Cc3ccccc3)sc2c1,Potency,[1],8.49 µM (active)
same,Potency,[2],9.52 µM (active)
Cc1cc(OCCCSc2nc(-c3ccc(C(C)(C)C)cc3)nc3cc(=O)[nH]n23)ccc1Cl,Potency,[1],inactive
same,Potency,[2],15.1 µM (active)
same,Potency,[21],67.5 µM (active)
same,Potency,[22],inactive
same,Potency,[23],inactive
same,outcome,[24],inactive [at 12.7 µM]
same,Potency,[25],inactive
same,Potency,[26],inactive
COc1cccc(C(=O)NC(c2ccc(Cl)cc2)c2cc(Cl)c3cccnc3c2O)c1 (stereo not drawn),Potency,[1],inactive
same,Potency,[2],23.9 µM (active)
Oc1c(C(c2ccccc2)N2CCN(c3cccc(Cl)c3)CC2)sc2nc(-c3ccco3)nn12 (stereo not drawn),Potency,[1],13.5 µM (active)
same,Potency,[2],5.35 µM (active)
same,Potency,[21],47.8 µM (active)
same,Potency,[22],inactive
same,Potency,[23],inactive
same,outcome,[24],inactive [at 12.7 µM]

# — PubChem BioAssay (NCATS)
